The list is not random: actives were taken first. Their share in the collection is about 7.9%.
MCF10A rerep: A quantitative high throughput screen for small molecules that induce DNA re-replication in MCF 10a normal breast cells | MCF 10A DNA re-replication, Hoechst nuclear intensity, 48 h | Potency, µM (titrated, usually from 46.1 µM), most hits filed as activators | 350,000 compounds, 2.9% hits | AID 624296, 2012; also: nearly all actives have a fitted effect of over 50% in size
KB-V1 MDR tox: qHTS assay for MDR1-selective chemotherapeutics: Primary screen using the drug-selected MDR subline cells KB-V1; KB-V1 MDR cells viability, CellTiter-Glo, 72 h; Potency, µM (titrated, usually from 46.1 µM), most hits filed as cytotoxic; 400,000 compounds, 3.4% hits; AID 1347076, 2019; also: nearly all actives have a fitted effect of over 60% in size
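KB-V1 cells (P-gp-expressing MDR subline of KB-3-1) in phenol-red-free DMEM with 10% FBS were exposed to library compounds over a concentration series for 72 h at 37 degrees C. Viability read by CellTiter-Glo luminescence; concentration-effect curves fitted after normalization.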
HT1080 IDH1KD tx: qHTS for induction of synthetic lethality in tumor cells producing 2HG: qHTS for the HT-1080-IDH1KD cell line | HT-1080 IDH1 knockdown viability, ATP luminescence, 48 h | Potency, µM (highest dose often 46.1 µM), hits mostly cytotoxic | 360,000 compounds, 2% hits
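In this qHTS, HT-1080 cells depleted of IDH1 are exposed for 48 h at 37 °C to compound titrations. Toxicity is scored from CellTiter-Glo luminescence, with DMSO as full viability and medium alone as none.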
KB-3-1 tox: qHTS assay for MDR1-selective chemotherapeutics: Primary screen using the parental adenocarcinoma cell KB-3-1 | KB-3-1 viability, CellTiter-Glo ATP luminescence, 72 h | Potency, µM (doses to about 46.1 µM), actives largely listed as cytotoxic | 400,000 compounds, 1.4% hits; also: nearly all actives have a fitted effect of over 60% in size
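Using CellTiter-Glo luminescence, growth of non-resistant KB-3-1 adenocarcinoma cells is assessed 72 h after pin-tool compound addition at 37 °C. Normalized responses across the concentration series yield fitted curves.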
HT1080NT lethal: qHTS for induction of synthetic lethality in tumor cells producing 2HG: qHTS for the HT-1080-NT fibrosarcoma cell line. HT-1080-NT fibrosarcoma viability, CellTiter-Glo ATP luminescence, 48 h. Potency, µM (highest dose often 46.1 µM), most hits filed as cytotoxic. 360,000 compounds, 1.6% hits;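 also: NT is the 2HG producing partner of a matched IDH1 knockdown line; nearly all actives have a fitted effect of over 55% in size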
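HT-1080-NT fibrosarcoma cells (2HG-overproducing), 750 cells/well in RPMI with 5% FBS, dosed after 2 h and incubated 48 h at 37C. CellTiter-Glo luminescence normalized to DMSO and no-cell wells; concentration-response curves fitted and classed.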
SW480 rerep: A quantitative high throughput screen for small molecules that induce DNA re-replication in SW480 colon adenocarcinoma cells. SW480 DNA re-replication, Hoechst DNA content imaging, 48 h. Potency, µM (highest dose often 46.1 µM), most hits filed as activators. 340,000 compounds, 1.8% hits; also: nearly all actives have a fitted effect of over 55% in size
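SW480 cells exposed to compounds for 48 hr at 37 C, 5% CO2, then Hoechst-stained 40 min. Nuclear DNA content imaged by fluorescence scanning (405 nm excitation, 500-530 nm emission); re-replication scored as increased high-intensity nuclei.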
Numbers stand for hits; – = inactive; ? = inconclusive; · = no result given; [ ] = remark or other dose. Calls follow the shape of the dose curve; as a rule, active = well fitted curve in the direction sought with a large enough effect; inconclusive = small, poorly fitted or top-dose-only effect, or another doubt; inactive = no such curve, though single readings can be large; an effect the other way counts as inactive or inconclusive.

SMILES	MCF10A rerep	KB-V1 MDR tox	HT1080 IDH1KD tx	KB-3-1 tox	HT1080NT lethal	SW480 rerep
O=C(O)CS(=O)(=O)c1ccc(Oc2ccc(S(=O)(=O)CC(=O)O)cc2)cc1	–	–	–	–	–	–
N#C/C(=C\c1ccc(Sc2ccc(Cl)cc2)o1)c1nc2ccccc2[nH]1	15µM	15µM	–	–	–	?
Cc1ccc(C(C[N+](=O)[O-])c2c(N)n(C)c(=O)n(C)c2=O)cc1 (centres undefined)	23µM	?	?	16µM	?	–
COc1cc(/C=C2/SC(=O)NC2=O)ccc1Oc1ccc([N+](=O)[O-])cc1[N+](=O)[O-]	?	–	–	–	–	13µM
CCCCc1ccc(NC(=O)c2ccc3c(c2)CCN3S(=O)(=O)CC)cc1	·	–	·	?	·	·
CC(C)(C)c1ccc(/C=C/C(=O)N2CCCCC2)cc1	?	–	–	–	–	–
Cc1ccc(OCCNCc2ccccc2)c(C)c1	–	?	–	–	–	?
O=C(Cn1cnc2c(cnn2-c2ccc(F)cc2)c1=O)N1CCCc2ccccc21	–	2.9µM	–	?	–	–
O=C(C1CC(=O)N(C2CCCC2)C1)N1CCC(Cc2ccccc2)CC1 (centres undefined)	–	13µM	–	–	–	–
N#CCc1nc2ccc(S(=O)(=O)N3CCOCC3)cc2s1	13µM	–	–	–	–	–
N#CC(C(=O)NCCc1ccccc1)c1nc2ccccc2nc1N1CCCCC1 (centres undefined)	20.6µM	–	–	–	–	?
COCCCN(C(=O)c1cc(C)oc1C)c1c(N)n(CC(C)C)c(=O)[nH]c1=O	–	–	–	–	–	–
Cc1ccc(Cn2c(C)c(C(=O)NCc3ccc(Cl)c(Cl)c3)sc2=O)cc1	·	?	–	–	–	·
CCOc1ccc(Oc2cc(NC(=O)c3ccco3)cc([N+](=O)[O-])c2)cc1	?	–	–	–	–	–
CCOC(=O)CSc1nc2sc3c(c2c(=O)n1-c1ccc(OC)cc1)CCN(C)C3	–	–	–	?	–	–
CCN(CC)c1ccc(/C=N/NC(=O)OC)c(O)c1	–	?	–[9.24 µM]	–	–	–
CC(C)(C)C(=O)N1N=C(c2ccc(NS(C)(=O)=O)cc2)CC1c1cccs1 (centres undefined)	–	?	16µM	–	?	–
COc1ccc2c(C)nc(Nc3nc(C)cc(C)n3)nc2c1	–	?	0.891µM	–	0.447µM	5.17µM
CSc1nnc(-c2ccc([N+](=O)[O-])cc2)o1	–	–	–	?	–	?
CN(CC1CCCO1)S(=O)(=O)c1ccc(C(=O)Nc2ccc3c(c2)OCO3)cc1 (centres undefined)	–	–	–	–	–	–
CCCn1cc(NC(=O)C2CC(c3cccc(Br)c3)=NO2)cn1 (centres undefined)	23µM	–	–[9.24 µM]	–	?	16µM
Nc1ccc(S(=O)(=O)NCC(=O)OC2CCOC2=O)cc1[N+](=O)[O-] (centres undefined)	–	–	–	–	–	–
COc1ccc(-c2cc(C(=O)Oc3cccc(C)c3)c3cc(C)ccc3n2)cc1	·	?	·	–	·	·
C=CCN(C(=O)c1cccc(S(=O)(=O)N2CCN(C)CC2)c1)c1nc(-c2ccccc2)cs1	?	–	?	?	23.1µM	–
CCc1ccc(-c2nn(-c3ccccc3)cc2C2SCC(=O)N2Cc2ccco2)cc1 (centres undefined)	?	–	–	–	–	–
CC1CC(C)CN(S(=O)(=O)c2ccc(C(=O)Nc3nnc(-c4cccs4)o3)cc2)C1 (centres undefined)	?	13µM	?	?	14µM	–[9.22 µM]
Cc1ccccc1-n1c(SCC(=O)N2CCN(c3ccccc3)CC2)nnc1-c1ccncc1	–	3.7µM	–	–	–	–
O=C1NC(=O)N(Cc2ccccc2)C1=O	–	–	–	–	–	–
CSc1nc(-c2ccc(Cl)cc2)nn1C(=O)c1ccco1	–	–	–	–	–	–

Bioassay records deposited in PubChem BioAssay by National Center for Advancing Translational Sciences (NCATS).
